Measurements taken from the supplement of paper PMC9262897, “Low-cost anti-mycobacterial drug discovery using engineered E. coli” (Nature Communications, 2022).
Counter-ions that a name gives are not always drawn. ± gives the standard deviation of the averaged measurements.

Legend:
Test in all cases: growth (OD600 after 10 h); higher = more growth (less inhibition)
[1] = system: E. coli TESEC Alr+ wild-type control; settings: compound 0.1 mM; raw OD600 reference: median of DMSO wells 0.241, cell-free background 0.041
Experimental: (§1)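 TESEC Mtb Alr E. coli, or the Alr+ wild-type control, in 384-well plates with Prestwick library compounds at 0.1 mM and 1% DMSO, across arabinose induction levels of 1E3 to 1E7 nM. Growth is read as OD600 after 10 h at 37 °C in triplicate biological replicates.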

E. coli TESEC Mtb Alr [2] = settings: compound 0.1 mM
Experimental: as §1

E. coli TESEC Mtb Asd = settings: compound 0.1 mM
Experimental: (§2)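 TESEC E. coli strains in which the native enzyme is deleted and replaced by arabinose-inducible Mtb Asd, DapB, CysH or TrpD, each grown in its selective medium. Strains were screened against the Prestwick library at 0.1 mM and 1% DMSO in 384-well format at low and high arabinose induction. Growth is read as OD600 after 10 h in triplicate.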

E. coli TESEC Mtb DapB = settings: compound 0.1 mM
Experimental: as §2

[3] = system: E. coli TESEC Alr+ wild-type control; settings: compound 0.1 mM; raw OD600 reference: median of DMSO wells 0.49, cell-free background 0.052
Experimental: (§3)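 TESEC Mtb Alr E. coli (ΔaraC ΔtolC ΔentC Δalr ΔdadX, arabinose-inducible Mtb Alr) or the Alr+ wild-type control strain, grown in defined M9-fructose medium without D-alanine in 96-well plates with Prestwick library compounds at 0.1 mM and 1% DMSO. Low Alr induction is 0.1 µM arabinose and high induction is 10 mM arabinose.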

E. coli TESEC Mtb Alr [4] = settings: compound 0.1 mM; remark: listed apart in the source
Experimental: as §3

[5] = arabinose 1000 nM, raw OD600 reference: median of DMSO wells 0.294, cell-free background 0.041
[6] = arabinose 10000 nM, raw OD600 reference: median of DMSO wells 0.264, cell-free background 0.041
[7] = arabinose 100000 nM, raw OD600 reference: median of DMSO wells 0.201, cell-free background 0.041
[8] = arabinose 1000000 nM, raw OD600 reference: median of DMSO wells 0.193, cell-free background 0.041
[9] = arabinose 10000000 nM, raw OD600 reference: median of DMSO wells 0.146, cell-free background 0.041
[10] = arabinose induction (level): High, raw OD600 reference: median of DMSO wells 0.331, cell-free background 0.041
[11] = arabinose induction (level): Low, raw OD600 reference: median of DMSO wells 0.417, cell-free background 0.041
[12] = arabinose induction (level): High, raw OD600 reference: median of DMSO wells […], cell-free background 0.041
[13] = arabinose induction (level): Low, raw OD600 reference: median of DMSO wells 0.227, cell-free background 0.041
[14] = arabinose 100 nM, raw OD600 reference: median of DMSO wells 0.413, cell-free background 0.052
[15] = arabinose 10000000 nM, raw OD600 reference: median of DMSO wells […], cell-free background 0.052

| Compound | growth [1] | growth (E. coli TESEC Mtb Alr [2]; [5]) | growth (E. coli TESEC Mtb Alr [2]; [6]) | growth (E. coli TESEC Mtb Alr [2]; [7]) | growth (E. coli TESEC Mtb Alr [2]; [8]) | growth (E. coli TESEC Mtb Alr [2]; [9]) | growth (E. coli TESEC Mtb Asd; [10]) | growth (E. coli TESEC Mtb Asd; [11]) | growth (E. coli TESEC Mtb DapB; [12]) | growth (E. coli TESEC Mtb DapB; [13]) | growth [3] | growth (E. coli TESEC Mtb Alr [4]; [14]) | growth (E. coli TESEC Mtb Alr [4]; [15]) |
| --- | --- | --- | --- | --- | --- | --- | --- | --- | --- | --- | --- | --- | --- |
| NC1CCN(c2c(F)cc3c(=O)c(C(=O)O)cn(C4CC4)c3c2Cl)C1 (centres undefined) [Clinafloxacin] | 0.0416 ± 0.0001 | 0.0399 ± 0.00042 | 0.0399 ± 0.00047 | 0.0418 ± 0.0019 | 0.03957 ± 5.8e-05 | 0.04037 ± 0.00015 | 0.0476 ± 0.0014 | 0.0476 ± 0.0014 | 0.0489 ± 0.0013 | 0.0481 ± 0.00067 | 0.05277 ± 0.00038 | 0.05347 ± 0.0004 | 0.0504 ± 0.00086 |
| CCCN[C@H]1CCc2nc(N)sc2C1 [Pramipexole dihydrochloride] | 0.237 ± 0.0095 | 0.289 ± 0.004 | 0.258 ± 0.0086 | 0.207 ± 0.015 | 0.191 ± 0.01 | 0.15 ± 0.0057 | 0.262 ± 0.068 | 0.334 ± 0.02 | 0.174 ± 0.013 | 0.209 ± 0.013 | 0.64 ± 0.0092 | 0.406 ± 0.013 | 0.363 ± 0.012 |
| C[C@]12CCC(=O)C=C1CC[C@@H]1[C@@H]2[C@@H](O)C[C@@]2(C)[C@H]1CC[C@]2(O)C(=O)CO [Hydrocortisone base] | 0.218 ± 0.012 | 0.265 ± 0.024 | 0.253 ± 0.0038 | 0.173 ± 0.026 | 0.169 ± 0.0059 | 0.137 ± 0.0037 | 0.294 ± 0.076 | 0.307 ± 0.074 | 0.183 ± 0.017 | 0.209 ± 0.047 | 0.578 ± 0.1 | 0.407 ± 0.0089 | 0.302 ± 0.0092 |
| COC(=O)C1=C(C#N)NC(C)=C(C(=O)OC(C)C)C1c1cccc([N+](=O)[O-])c1 (centres undefined) [Nilvadipine] | 0.148 ± 0.0031 | 0.203 ± 0.014 | 0.2569 ± 0.001 | 0.164 ± 0.014 | 0.0883 ± 0.002 | 0.149 ± 0.033 | 0.16 ± 0.0063 | 0.325 ± 0.029 | 0.208 ± 0.019 | 0.214 ± 0.015 | 0.212 ± 0.16 | 0.429 ± 0.0067 | 0.06 ± 0.0039 |
| C/C=C(/C(=C/C)c1ccc(O)cc1)c1ccc(O)cc1 [Dienestrol] | 0.0526 ± 0.0075 | 0.0496 ± 0.0047 | 0.0394 ± 0.0002 | 0.0419 ± 0.0015 | 0.0393 ± 0.0001 | 0.0759 ± 0.031 | 0.0492 ± 0.0033 | 0.0498 ± 0.0031 | 0.122 ± 0.035 | 0.0554 ± 0.0074 | 0.139 ± 0.14 | 0.0576 ± 0.014 | 0.05137 ± 0.00032 |
| C[C@]12CCC(=O)C=C1CC[C@@H]1[C@@H]2C(=O)C[C@@]2(C)[C@H]1CC[C@]2(O)C(=O)CO [Cortisone] | 0.216 ± 0.0023 | 0.278 ± 0.0049 | 0.237 ± 0.014 | 0.176 ± 0.011 | 0.1797 ± 0.00035 | 0.128 ± 0.0041 | 0.396 ± 0.078 | 0.445 ± 0.041 | 0.19 ± 0.0096 | 0.223 ± 0.023 | 0.46 ± 0.066 | 0.41 ± 0.0069 | 0.336 ± 0.0035 |
| O=C(O[C@@H]1C[C@@H]2C[C@H]3C[C@H](C1)N2CC3=O)c1c[nH]c2ccccc12 [Dolasetron mesilate] | 0.204 ± 0.0058 | 0.25 ± 0.0086 | 0.238 ± 0.0033 | 0.137 ± 0.0054 | 0.0823 ± 0.0017 | 0.114 ± 0.0051 | 0.226 ± 0.044 | 0.482 ± 0.053 | 0.192 ± 0.019 | 0.217 ± 0.016 | 0.473 ± 0.027 | 0.405 ± 0.016 | 0.23 ± 0.036 |
| O=C1c2c(O)ccc(O)c2C(=O)c2c(NCCNCCO)ccc(NCCNCCO)c21 [Mitoxantrone dihydrochloride] | 0.355 ± 0.0023 | 0.3551 ± 0.0031 | 0.3438 ± 0.0024 | 0.3501 ± 0.0014 | 0.3506 ± 0.001 | 0.3496 ± 0.0028 | 0.36 ± 0.0066 | 0.3445 ± 0.0031 | 0.348 ± 0.0055 | 0.348 ± 0.0049 | 0.259 ± 0.051 | 0.231 ± 0.0097 | 0.292 ± 0.025 |
| CCOC(=O)OC(C)OC(=O)[C@@H]1N2C(=O)[C@@H](NC(=O)[C@H](N)c3ccccc3)[C@H]2SC1(C)C (some centres undefined) [Bacampicillin hydrochloride] | 0.239 ± 0.011 | 0.305 ± 0.011 | 0.269 ± 0.0047 | 0.356 ± 0.0077 | 0.17 ± 0.0089 | 0.198 ± 0.006 | 0.237 ± 0.13 | 0.325 ± 0.034 | 0.185 ± 0.016 | 0.188 ± 0.0087 | 0.611 ± 0.013 | 0.41 ± 0.0064 | 0.338 ± 0.017 |
| Oc1ncnc2[nH]ncc12 [Allopurinol] | 0.234 ± 0.0068 | 0.283 ± 0.013 | 0.241 ± 0.0057 | 0.189 ± 0.019 | 0.172 ± 0.0073 | 0.141 ± 0.0016 | 0.449 ± 0.032 | 0.435 ± 0.038 | 0.216 ± 0.019 | 0.234 ± 0.016 | 0.53 ± 0.078 | 0.41 ± 0.013 | 0.34 ± 0.015 |
| CCn1nc(C(=O)O)c(=O)c2cc3c(cc21)OCO3 [Cinoxacin] | 0.0813 ± 0.0028 | 0.0736 ± 0.006 | 0.0622 ± 0.0033 | 0.089 ± 0.0035 | 0.108 ± 0.0017 | 0.139 ± 0.0015 | 0.335 ± 0.024 | 0.244 ± 0.035 | 0.211 ± 0.013 | 0.212 ± 0.0088 | 0.0852 ± 0.0034 | 0.0933 ± 0.016 | 0.0712 ± 0.0049 |
| NC(Cc1cc(I)c(Oc2cc(I)c(O)c(I)c2)c(I)c1)C(=O)O (centres undefined) [Thyroxine (L)] | 0.169 ± 0.0037 | 0.2363 ± 0.0021 | 0.284 ± 0.006 | 0.196 ± 0.021 | 0.154 ± 0.0089 | 0.185 ± 0.0093 | 0.354 ± 0.0042 | 0.292 ± 0.042 | 0.206 ± 0.008 | 0.243 ± 0.013 | 0.469 ± 0.018 | 0.369 ± 0.034 | 0.359 ± 0.019 |
| Nc1ccc(S(=O)(=O)Nc2ncccn2)cc1 [Sulfadiazine] | 0.257 ± 0.0066 | 0.288 ± 0.017 | 0.241 ± 0.0079 | 0.199 ± 0.036 | 0.1549 ± 0.0004 | 0.146 ± 0.0024 | 0.374 ± 0.043 | 0.414 ± 0.0071 | 0.184 ± 0.015 | 0.187 ± 0.023 | 0.464 ± 0.054 | 0.411 ± 0.011 | 0.312 ± 0.066 |
